# According to PubChem BioAssay (Tox21):
# Unmarked numbers belong to inactive results. Results filed as inconclusive are left out. Where a call stands in place of a potency, no number is given. Calls of active or inactive are those of the source. Unless noted, calls come from the whole dose curve; as a rule, active = well fitted curve in the direction sought with a large enough effect in the repeat runs; inconclusive = weak or mixed curves; inactive = no such curve, though single readings can be large; an effect the other way counts as inactive or inconclusive.
# Key:
# [1] = qHTS assay for small molecules that induce genotoxicity in human embryonic kidney cells expressing luciferase-tagged ATAD5 (AID 651632); note: nearly all actives have a fitted effect of over 15% in size; note: potency is the fitted concentration of half-maximal effect
# Outline: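 Increased luciferase signal from ATAD5-tagged reporter cells indicates DNA-damage-driven ATAD5 induction. HEK293T cells are treated for 16 hr at 37C before detection with Amplite.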
# [2] = qHTS assay for small molecule agonists of the p53 signaling pathway - cell viability (AID 651633; calls by dose curve;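 note: p53RE-bla HCT reporter cells with a stable beta-lactamase p53 reporter; series mostly up to about 83 µM; nearly all actives have a fitted effect of over 30% in size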)
# Outline: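 p53RE-bla cells were treated with compound for 16 hours at 37 C. Cytotoxicity was then measured as CellTiter-Glo luminescence after 30 min at room temperature.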
# [3] = qHTS assay for small molecules that induce genotoxicity in human embryonic kidney cells expressing luciferase-tagged ATAD5 - cell viability (AID 651634; calls by dose curve; note: nearly all actives have a fitted effect of over 25% in size; note: potency is the fitted concentration of half-maximal effect)
# Outline: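 Cytotoxicity counterscreen in HEK293T cells bearing an ATAD5-luciferase reporter: live-cell protease activity measured by CellTiter-Fluor fluorescence after 15.5 hr compound exposure.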
# [4] = qHTS assay for small molecule disruptors of the mitochondrial membrane potential - cell viability (AID 720634; calls by dose curve;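 note: human HepG2 liver cancer cells; series mostly up to about 83 µM; nearly all actives have a fitted effect of over 20% in size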)
# Outline: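 After overnight attachment at 37 C, HepG2 cells received compound or DMSO vehicle for 1 hr. Viability is then taken from ATP-driven luminescence following a 30 min room-temperature CellTiter-Glo step.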
# [5] = qHTS assay to test for compound auto fluorescence at 590 nm (red) in HepG2 cells (AID 720674)
# Outline: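 Fluorescence at 590 nm emission following 540 nm excitation was recorded from HepG2 wells one hour after compound transfer, with DMSO-only wells as vehicle and Rose Bengal sodium equivalency as the scale.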
# [6] = qHTS assay to test for compound auto fluorescence at 535 nm (green) in HepG2 cells (AID 720675)
# [7] = qHTS assay to test for compound auto fluorescence at 460 nm (blue) in HEK293 cells (AID 720678)
# Outline: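 Intrinsic compound fluorescence is recorded in live HEK293 cultures after overnight incubation at 37C, 5% CO2, using excitation 405 nm and emission 460 nm. Values are referenced to triamterene.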
# [8] = qHTS assay to test for compound auto fluorescence at 590 nm (red) in HEK293 cells (AID 720679)
# Outline: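 Red autofluorescence, HEK293 cells: 2,000 cells/well; attach 4-5 hr 37C; add 23 nL cpd or DMSO; incubate o/n 37C 5% CO2; read Ex540/Em590; Rose Bengal sodium reference.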
# [9] = qHTS assay for small molecule disruptors of the mitochondrial membrane potential (AID 720635); note: potency is the fitted concentration of half-maximal effect
# Outline: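 HepG2 cells exposed to compound 1 hr at 37C, then Mito-MPS dye 30 min. Ratio read of aggregate (540/590 nm) versus monomer (490/535 nm) fluorescence.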
SMILES,Potency [1],Potency [2],Potency [3],Potency [4],outcome [5],outcome [6],Potency [7],outcome [8],Potency [9],"fluorescence, relative to Rose Bengal [5]","fluorescence, % of fluorescein control [6]","fluorescence, % of triamterene [7]","fluorescence, % of fluorescent control [8]"
OCc1ccccn1,inactive,inactive,inactive,inactive,inactive,inactive,inactive,inactive,–,–,–,–,–
Oc1ccc2c(c1)OC[C@@H](N1CCC(O)(c3ccc(F)cc3)CC1)[C@H]2O,7.5 µM (active),inactive,inactive,–,inactive,inactive,inactive,inactive,33.5 µM (active),–,–,–,–
CC/C=C\C#N,inactive,inactive,inactive,inactive,inactive,–,–,inactive,–,–,–,–,–
CC(CCO)CCCC(C)(C)O (configuration not stated),inactive,inactive,inactive,inactive,inactive,inactive,inactive,inactive,–,–,–,–,–
Cc1onc(-c2ccccc2)c1-c1ccc(S(N)(=O)=O)cc1,inactive,inactive,inactive,inactive,–,inactive,inactive,inactive,–,–,–,–,–
C1=C\CC/C=C\CC/C=C\CC/1,inactive,inactive,inactive,–,inactive,inactive,inactive,inactive,–,–,–,–,–
CC(C)c1ccc2oc3nc(N)c(C(=O)O)cc3c(=O)c2c1,4.73 µM (active),inactive,inactive,inactive,inactive,inactive,inactive,inactive,–,–,–,–,–
O=C(O)/C=C/c1ccc(Cn2ccnc2)cc1,inactive,inactive,inactive,inactive,–,–,–,–,–,0.61% [at 18.6 µM],0.0058% [at 18.6 µM],-0.0046% [at 18.6 µM],-0.336% [at 18.6 µM]
OC[C@H]1O[C@@H]2O[C@H]3[C@H](O)[C@@H](O)[C@@H](O[C@H]4[C@H](O)[C@@H](O)[C@@H](O[C@H]5[C@H](O)[C@@H](O)[C@@H](O[C@H]6[C@H](O)[C@@H](O)[C@@H](O[C@H]7[C@H](O)[C@@H](O)[C@@H](O[C@H]8[C@H](O)[C@@H](O)[C@@H](O[C@H]9[C@H](O)[C@@H](O)[C@@H](O[C@H]1[C@H](O)[C@H]2O)O[C@@H]9CO)O[C@@H]8CO)O[C@@H]7CO)O[C@@H]6CO)O[C@@H]5CO)O[C@@H]4CO)O[C@@H]3CO,inactive,inactive,inactive,inactive,inactive,inactive,inactive,inactive,–,–,–,–,–
[O-][N+](=Nc1ccccc1)c1ccccc1,inactive,inactive,inactive,inactive,inactive,–,inactive,inactive,–,–,–,–,–
COc1nc(C)nc(N)n1,inactive,inactive,inactive,inactive,inactive,inactive,–,inactive,–,–,–,–,–
C1COCCO1,inactive,inactive,inactive,–,inactive,inactive,inactive,inactive,–,–,–,–,–
C=CCOCC(O)CS(=O)(=O)O (configuration not stated),inactive,inactive,inactive,inactive,inactive,inactive,–,inactive,–,–,–,–,–
Cn1cnc2c(=O)[nH]c(N)nc21,inactive,inactive,inactive,inactive,inactive,–,inactive,inactive,–,–,–,–,–
CCC(C)(C)C1CCC(OC)CC1 (configuration not stated),–,–,inactive,inactive,inactive,inactive,inactive,inactive,–,–,–,–,–
C=CC(=O)N1CCOCC1,–,inactive,inactive,–,inactive,inactive,inactive,–,–,–,–,–,–
C/C=C1\C(=O)C[C@H]2[C@@H]3CCC4=CC(=O)CC[C@]4(C)[C@H]3CC[C@]12C,–,inactive,inactive,inactive,inactive,inactive,inactive,inactive,–,–,–,–,–
NCC[C@H](O)C(=O)N[C@@H]1C[C@H](N)[C@@H](O[C@H]2O[C@H](CN)[C@@H](O)[C@H](O)[C@H]2O)[C@H](O)[C@H]1O[C@H]1O[C@H](CO)[C@@H](O)[C@H](N)[C@H]1O,–,inactive,inactive,inactive,inactive,inactive,inactive,inactive,inactive,–,–,–,–
CN(C)C(=O)C(CCN1CCC(O)(c2ccc(Cl)cc2)CC1)(c1ccccc1)c1ccccc1,–,–,–,inactive,inactive,inactive,–,inactive,–,–,–,–,–
CCc1cc(S(=O)(=O)O)c2cc(C(C)C)cccc1-2,–,inactive,inactive,inactive,inactive,inactive,inactive,inactive,–,–,–,–,–
CC(C)=CC(=O)O,–,inactive,inactive,inactive,–,inactive,inactive,inactive,inactive,–,–,–,–
CCCC(=O)O[C@]1(C(=O)CCl)[C@@H](C)C[C@H]2[C@@H]3CCC4=CC(=O)C=C[C@]4(C)[C@@]3(F)C(=O)C[C@@]21C,inactive,–,inactive,inactive,inactive,inactive,inactive,–,23.7 µM (active),–,–,–,–
C=C(C)C(=O)OCCCCCCCCCCCCCCCCCC,–,inactive,inactive,–,–,–,–,–,–,-0.0569% [at 18.6 µM],-0.0046% [at 18.6 µM],-0.0754% [at 18.6 µM],0.299% [at 18.6 µM]
CN(C)N=Nc1ccccc1,inactive,inactive,–,inactive,–,inactive,inactive,inactive,–,–,–,–,–
CO[Si](CCCNCCC[Si](OC)(OC)OC)(OC)OC,–,inactive,inactive,inactive,inactive,inactive,inactive,inactive,inactive,–,–,–,–

SMILES,Potency [1],Potency [2],Potency [3],Potency [4],outcome [5],outcome [6],Potency [7],outcome [8],Potency [9],"fluorescence, relative to Rose Bengal [5]","fluorescence, % of fluorescein control [6]","fluorescence, % of triamterene [7]","fluorescence, % of fluorescent control [8]"
O=S(=O)(c1cccc2cnccc12)N1CCCNCC1,inactive,inactive,–,inactive,inactive,inactive,inactive,inactive,–,–,–,–,–
C1CCCCCCCCCCC1,–,inactive,inactive,inactive,–,–,–,–,–,–,–,-0.115% [at 18.6 µM],-0.0949% [at 18.6 µM]
O=C(O)Cc1cc(I)c(Oc2cc(I)c(O)c(I)c2)c(I)c1,inactive,–,–,inactive,inactive,inactive,inactive,inactive,–,–,–,–,–
O=C(O)c1ccccc1-c1ccc(C(F)(F)F)cc1,inactive,–,inactive,inactive,–,inactive,inactive,inactive,–,–,–,–,–
Oc1cc(O)c2c(c1)O[C@H](c1ccc(O)c(O)c1)[C@H](O)C2,–,inactive,inactive,inactive,inactive,inactive,inactive,inactive,–,–,–,–,–
NC(=O)c1c(Cl)cccc1Cl,inactive,–,inactive,inactive,–,inactive,inactive,–,–,–,–,–,–
CNc1ncnc2nc[nH]c12,–,inactive,inactive,inactive,inactive,inactive,inactive,inactive,2.48 µM (active),–,–,–,–
CC(C)c1cccc(C(C)C)c1N,–,inactive,inactive,inactive,inactive,inactive,inactive,–,inactive,–,–,–,–
CCCc1ccccc1O,inactive,–,inactive,–,–,inactive,inactive,inactive,27.3 µM (active),–,–,–,–
CCCC=O,–,inactive,inactive,inactive,inactive,inactive,inactive,–,inactive,–,–,–,–
CCCCN(CCO)CCO,–,inactive,inactive,inactive,inactive,inactive,inactive,inactive,–,–,–,–,–
CC(C)(C)CC(C)(C)N,–,–,inactive,inactive,–,–,inactive,inactive,inactive,–,–,–,–
CC1(C)SC(C)(C)SC(C)(C)S1,–,–,inactive,inactive,inactive,inactive,inactive,–,inactive,–,–,–,–
CCCCCCCCCCCCCCC,–,inactive,inactive,inactive,–,inactive,–,–,inactive,–,–,–,–
C(=C(c1ccccc1)c1ccccc1)c1ccccc1,inactive,–,inactive,inactive,inactive,inactive,inactive,inactive,30.6 µM (active),–,–,–,–
CCCCCC[C@@H](CCC)C(=O)O,–,inactive,inactive,inactive,inactive,inactive,–,inactive,inactive,–,–,–,–
COC(=O)C1=C(C)NC(C)=C(C(=O)OCC(C)=O)C1c1ccccc1[N+](=O)[O-] (configuration not stated),–,–,23.7 µM (active),inactive,–,inactive,inactive,inactive,9.44 µM (active),–,–,–,–
Nc1cc(N)cc(C(=O)O)c1,–,inactive,inactive,inactive,inactive,–,inactive,inactive,inactive,–,–,–,–
CC(C)(O)Cc1ccccc1,–,inactive,inactive,inactive,inactive,inactive,–,inactive,inactive,–,–,–,–
Nc1[nH]c(=O)ncc1F,–,inactive,inactive,inactive,–,–,–,–,inactive,-0.615% [at 18.6 µM],0.005% [at 18.6 µM],0.082% [at 18.6 µM],–
CCCOCC(C)OCC(C)O (configuration not stated),–,inactive,inactive,inactive,inactive,–,inactive,–,–,–,–,–,–
CN(C)C(=O)Nc1ccccc1,inactive,–,inactive,inactive,inactive,inactive,inactive,inactive,–,–,–,–,–
CCN1CCN(c2cc3c(cc2F)c(=O)c(C(=O)O)cn3C2CC2)CC1,–,inactive,inactive,inactive,inactive,–,inactive,inactive,–,–,–,–,–
CC(=O)c1ccc(C)cc1,–,inactive,inactive,inactive,inactive,–,inactive,inactive,–,–,–,–,–
CC(=O)CCc1ccc(O)cc1,inactive,inactive,inactive,–,–,–,inactive,inactive,–,–,–,–,–
